# From PubChem
# Most compounds without a hit are left out; they make up all but 5.7% or so of the library.
# hgDAF12 agonist – hgDAF-12 agonism, primary luciferase screen. HEK293 GAL4-hgDAF12 UAS-luciferase reporter, agonist luminescence; normalized to butyrate control. activation, % at 6.8 µM. 370,000 compounds, 1.8% hits. AID 687014;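 active means activation above a cutoff set at the mean of all screened compounds plus 3 SD, cut at about 10% in these data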;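 further: 0% = DMSO wells and 100% = sodium butyrate wells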
# AHR act – activators of human aryl hydrocarbon receptor. P35869. AID 2796. AHR-responsive luciferase reporter cells, luminescence. activation, % at 5 µM. 320,000 compounds, 2.5% hits; in the data active means activation above about 47%;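 further: 0% = vehicle wells and 100% = reference agonist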
# hcDAF-12 act – H. contortus DAF-12 activation, primary screen. HEK293 hcDAF-12 lit1-tk-luc reporter, luminescence; 0% DMSO, 100% Δ7-dafachronic acid. activation, % at 6.8 µM. 370,000 compounds, 1.4% hits;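 active means activation above the mean of all tested compounds plus 3 SD, cut at about 5.5% in these data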;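 further: 100% = response to 3 µM Δ7-dafachronic acid high control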
# DAX1 inh-1 – blocks DAX1 repression of SF-1 activated StAR promoter. HEK293T StAR-luciferase reporter, SF-1/DAX-1 repression relief. inhibition, % at 6.8 µM. 370,000 compounds, 1.1% hits. AID 652010;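 active means inhibition above the mean over all tested compounds plus 3 SD, cut at about 3.6% in these data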;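 further: 0% = DAX-1 cells with DMSO and 100% = cells lacking DAX-1 with DMSO; higher inhibition means more luminescence from relief of DAX-1 repression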
# DAX1 inh-2 – inhibitors of human orphan nuclear receptor DAX1 (NR0B1) | HEK293 Gal4-DAX1 luciferase reporter, luminescence | inhibition, % at 6.75 µM | 340,000 compounds, 0.99% hits | AID 504766;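 active means inhibition above the mean over all tested compounds plus 3 SD, cut at about 4.2% in these data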;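 further: 0% = DAX1-transfected cells with DMSO and 100% = empty-vector control cells with DMSO; inhibition shows as a rise in luminescence from relieved DAX1 repression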
# Target sequence (P51843 207-470 limits assumed): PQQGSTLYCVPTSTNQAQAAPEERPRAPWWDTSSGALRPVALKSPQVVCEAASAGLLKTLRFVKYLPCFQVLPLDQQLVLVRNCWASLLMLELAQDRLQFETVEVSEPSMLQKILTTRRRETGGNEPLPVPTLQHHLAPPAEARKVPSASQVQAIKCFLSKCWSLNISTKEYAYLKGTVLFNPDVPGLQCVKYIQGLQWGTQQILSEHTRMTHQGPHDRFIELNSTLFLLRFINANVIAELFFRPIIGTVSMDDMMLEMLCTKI
# ssDAF12 agonist – activates DAF-12 receptor from parasite S. stercoralis. HEK293 ssDAF-12/GRIP1 lit1-tk-luc reporter, luminescence; % of 3 µM dafachronic acid response. 370,000 compounds, 1% hits. activation, % at 6.8 µM;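 active means activation above the mean over all tested compounds plus 3 SD, cut at about 0.9% in these data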;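 further: 0% = DMSO-only wells and 100% = 3 µM delta7-dafachronic acid wells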
# AHR act cf – human AHR activation, confirmation | shares compounds with AHR act | human cells, AHR-responsive luciferase reporter, luminescence | activation, % at 9 µM | 2,300 compounds, 87% hits | AID 2845; in the data active means activation above about 49%;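 further: HepG2 hepatoma cells carrying a DRE-driven firefly luciferase reporter; 0% = vehicle wells and 100% = reference agonist wells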
# PXR act counter – activates human PXR in AHR activator counter-screen; 2,300 compounds, 88% hits; activation, % at 11.6 µM; shares compounds with AHR act; cell-based PXR reporter, luciferase luminescence; in the data active means activation above about 11%;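 further: human hepatoma DPX-2 cells expressing full-length human PXR; 0% = DMSO and 100% = reference agonist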
# Target sequence (O75469 whole entry, looked up): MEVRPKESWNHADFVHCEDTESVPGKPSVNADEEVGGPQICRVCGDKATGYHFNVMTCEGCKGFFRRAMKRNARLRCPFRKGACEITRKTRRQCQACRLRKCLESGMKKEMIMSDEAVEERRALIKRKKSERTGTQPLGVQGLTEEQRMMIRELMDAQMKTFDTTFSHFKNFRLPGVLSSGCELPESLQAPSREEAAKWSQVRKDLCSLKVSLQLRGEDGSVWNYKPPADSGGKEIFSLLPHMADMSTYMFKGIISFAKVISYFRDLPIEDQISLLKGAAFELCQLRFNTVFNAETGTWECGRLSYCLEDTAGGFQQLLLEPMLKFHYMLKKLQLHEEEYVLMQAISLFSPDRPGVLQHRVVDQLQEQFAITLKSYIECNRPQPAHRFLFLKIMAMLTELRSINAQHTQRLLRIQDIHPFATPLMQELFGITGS
# * marks the source's active call; other numbers are inactive results; · = not tested or not shown.
SMILES,hgDAF12 agonist,AHR act,hcDAF-12 act,DAX1 inh-1,DAX1 inh-2,ssDAF12 agonist,AHR act cf,PXR act counter
O=C(Nc1nc2ccccc2[nH]1)C1CCCO1 (centres undefined),4.0,1.1,-0.9,0.1,1.1,-1.6,·,·
N#Cc1c(-c2cccs2)cc(-c2ccccn2)nc1N,-0.7,79.9*,0.9,-1.8,-1.1,-1.0,98.4*,23.1*
CCCCn1nnnc1SCC(=O)Nc1ccc(F)cc1,1.1,16.3,-0.1,-0.5,-1.2,-1.2,·,·
Cc1cccc(NC(=O)NCCN2CCN(c3ccccc3)CC2)c1C,-1.7,0.1,-2.1,-0.3,0.2,-1.5,·,·
CCOCCCNC(=O)CN1C(=O)/C(=C\c2ccc(C)cc2)Sc2ccccc21,-0.9,-3.0,-0.7,-0.1,-1.1,-1.6,·,·
C#CCn1cc(/C=N/NC(=O)COc2cccc3cccnc23)c2ccccc21,-0.7,103.4*,-0.3,-0.1,-1.5,-1.6,62.6*,·
Nc1cccc(Nc2ncnc3ccccc23)c1,-0.6,152.1*,-0.3,0.3,2.8,-1.0,65.5*,·
Cc1c(/C=N/NC(N)=O)c2ccccn2c1C(=O)c1ccc(F)cc1,-2.1,90.3*,0.5,-0.6,-0.6,-1.4,26.3,77.4*
COc1ccccc1C(=O)NC(=S)/C=C1/N(C)c2ccccc2C1(C)C,-4.1,81.4*,-3.4,-1.8,-0.3,-1.8,33.2,100.4*
O=C(Nc1ccc(Cl)cc1)P(=O)(O)c1ccccc1,0.2,·,-1.6,0.0,-0.6,-1.3,·,·
O=C(c1ccccc1)c1cc[n+]([O-])cc1,-0.4,-0.2,-1.0,-0.3,0.4,-1.5,·,·
O=C(CSc1ccccc1)Nc1ccccc1N1CCOCC1,-1.4,2.0,-1.1,-0.7,-0.6,-1.5,·,·
O=C(CCn1c(=O)oc2ccccc21)Nc1nc2ccccc2s1,-0.5,104.2*,0.8,-0.6,-0.1,-1.0,82.0*,103.7*
CC1(C)CSC(=NCCc2ccccc2)N1C(=O)c1ccc(C#N)cc1,0.8,3.0,0.7,0.3,1.5,-1.4,·,·
O=C(/C=C1\NCC2c3ccccc3CCN2C1=O)c1ccccc1 (centres undefined),2.0,62.2*,2.2,1.2,0.7,-0.2,·,·
NC(=O)C(Cc1ccccc1)NS(=O)(=O)c1ccc(N2CCCC2=O)cc1 (centres undefined),-1.9,-1.0,-1.6,0.2,1.3,-1.3,·,·
O=C(NCc1ccccc1F)C(=O)NCC1CCCN1S(=O)(=O)c1ccccc1 (centres undefined),-1.1,-1.6,-1.6,-0.2,1.1,-1.0,·,·
COc1ccc2nc(C)cc(N/N=C/c3ccccc3)c2c1,·,142.2*,·,·,0.3,·,95.6*,2.4
CC(=O)Nc1ccc(C(=O)NNC(=O)c2cccc(C)c2)cc1,0.7,-0.4,-1.4,0.5,0.8,-1.0,·,·
COc1ccc(C2OCC3(O)C(c4ccc(OC)c(OC)c4)OCC23)cc1OC (centres undefined),-2.1,-0.9,-1.3,-0.5,1.7,-2.0,·,·
N#Cc1c(-c2ccc(Br)cc2)cc(-c2cccnc2)nc1N,-0.9,93.1*,-2.6,-0.5,1.8,-1.0,72.8*,18.3*
c1csc(C2Nc3ccccc3-c3nc4ccccc4n32)c1 (centres undefined),9.6,132.6*,2.5,2.4,-1.2,0.1,23.4,111.8*
CCOC(=O)c1c(NC(C)=O)sc2c(OC)c(Br)ccc12,-0.5,-0.7,-2.0,-0.6,0.1,-1.6,·,·
COc1ccc(Cn2c(=O)[nH]c3cc(C(=O)NCCCOC(C)C)ccc3c2=O)cc1,0.0,0.1,-1.6,0.1,3.9,-0.6,·,·
O=C(Cn1cnc2ccccc2c1=O)Nc1ccc2c(c1)OCO2,2.1,92.7*,1.6,0.7,0.5,-1.0,70.2*,17.5*
SMILES,hgDAF12 agonist,AHR act,hcDAF-12 act,DAX1 inh-1,DAX1 inh-2,ssDAF12 agonist,AHR act cf,PXR act counter
COc1ccc(C=C(c2nc3ccccc3s2)c2nc3ccccc3s2)cc1O,-2.7,45.8,1.4,-1.7,-3.0,-1.7,·,·
O=C(CN1CCCCCC1)Nc1ccccc1,-0.2,-4.5,-1.6,-0.3,-0.8,-0.9,·,·
Cc1noc(C)c1S(=O)(=O)N(CC(=O)Nc1ccc2c(c1)OCO2)c1ccc(C(C)C)cc1,0.0,79.7*,0.8,-0.2,3.0,-0.1,83.6*,159.0*
CCn1nc(C(=O)Nc2ccccc2C)c(Cl)c1Cl,0.3,90.3*,0.1,-0.4,0.1,-0.7,26.0,17.4*
COP(=O)(OC)c1nc(-c2cccc3ccccc23)oc1NCc1ccccc1,-4.8,6.4,-1.9,0.0,4.6*,-1.5,·,·
CCOc1ccc(OCC)c(NC(=O)c2[nH]c(C)c(C(C)=O)c2C)c1,0.4,79.7*,-0.1,0.2,-0.6,-0.7,94.6*,18.8*
S=C(Nc1ccc2c(c1)OCO2)Nc1ccc2c(c1)OCO2,4.0,68.4*,2.0,0.6,2.2,-0.4,·,·
Cc1c(C(=O)NCc2ccc(Cl)c(Cl)c2)sc(=O)n1Cc1ccc(S(C)(=O)=O)cc1,-11.4,·,-6.2,-5.8,·,-3.2,·,·
CC(=O)Nc1cccc(NC(=O)Nc2cccc3ccccc23)c1,1.8,9.5,1.9,-1.7,0.5,-1.1,·,·
COc1ccc(OCc2cc(C(=O)NCC(C)(C)N3CCOCC3)no2)c(Cl)c1,-0.1,-0.3,-1.0,-1.7,0.1,-0.5,·,·
O=C(NC1CCCC1)C1C(c2ccccc2)=Nc2ccccc2N1C(=O)c1ccc(C(F)(F)F)cc1 (centres undefined),5.0,·,-1.4,-0.1,·,-0.4,·,·
O=C1c2ccccc2C(=O)N1CCCCN(C(=O)c1ccc([N+](=O)[O-])cc1)c1ccc(Cl)cc1,0.1,89.6*,-1.2,-0.9,-1.7,-0.5,89.7*,214.4*
Cc1cccc2cc(CN(Cc3ccccc3)C(=S)NCCCN(C)C)c(=O)[nH]c12,3.0,-0.1,-0.5,1.9,5.4*,-0.9,·,·
Cc1ccc(C(=O)Nc2cccc(C(F)(F)F)c2)cc1Nc1ncnc2nc[nH]c12,-6.7,83.7*,-4.8,-2.9,1.2,-1.3,39.1,30.0*
Nc1nccnc1C(=O)N/N=C/c1ccco1,5.9,2.9,1.4,0.6,6.9*,-0.7,·,·
CCN1C[C@@H]2[C@@H]3C(=O)N(Cc4ccccc4)C(=O)[C@@H]3[C@](CC)(C1=O)N2C(=O)c1ccccc1,-2.2,·,-0.4,-0.1,0.4,-1.6,·,·
Cc1noc(C)c1C(=O)Nc1ccc2ccccc2c1,-1.6,1.8,-1.9,-1.1,-0.3,-1.3,·,·
Cc1ccc(NC(=O)CSc2nnnn2-c2ccc3c(c2)OCO3)cc1C,1.4,159.3*,0.5,1.0,1.3,-0.7,166.6*,226.2*
